Potency and max response data for eleven molecules are collected here from PubChem BioAssay (Tox21).

Unmarked numbers belong to inactive results. Records with an inconclusive call do not appear. Active and inactive are the calls of the source. The call rests on the fitted dose curve; in most records, active means well fitted curve in the direction sought with a large enough effect in the repeat runs; inconclusive means weak or mixed curves; inactive means no such curve, though single readings can be large; an effect the other way counts as inactive or inconclusive.

Assay [1] is described as follows: qHTS RealTime-Glo MT Cell Viability Assay in HEK293 cells - 16 hour (AID 1224872). Further: nearly all actives have a fitted effect of over 50% in size. Further: potency means the concentration at half of the fitted maximal effect. Summed up:
(§1)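 Cells + reagent dispensed (600 cells/well, HEK293) → 5 h at 37 C/5% CO2 → 23 nL compound in DMSO pinned → 40 h at 37 C → luminescence read at 0, 8, 16, 24, 32, 40 h.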
A general note: Quantitative high-throughput screening tests each substance at several concentrations.

Assay [2] can be described thus: qHTS RealTime-Glo MT Cell Viability Assay in HepG2 cells - 8 hour (AID 1224873). Further: nearly all actives have a fitted effect of over 55% in size. Further: potency means the concentration at half of the fitted maximal effect. Summed up:
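Real-time viability: cells seeded at 600 per well together with NanoLuc and cell-permeant prosubstrate, compounds added after 5 h incubation. Luminescence tracked at 0, 8, 16, 24, 32 and 40 h of exposure.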

Assay [3] can be described thus: qHTS RealTime-Glo MT Cell Viability Assay in HEK293 cells - 40 hour (AID 1224874). Further: nearly all actives have a fitted effect of over 50% in size. Further: potency means the concentration at half of the fitted maximal effect. To be noted: RealTime-Glo luminescence; max response: active compounds read low. Summed up: (§2)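 Nonlytic bioluminescent viability monitoring. HEK293 at 600 cells/well with reagent; 5 h settle; compound transfer by pintool; plates held at 37 C and read at set time points.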
The nature of assay [4]: A CellTox Green Cytotoxicity Assay to monitor cytotoxicity in HEK293 cells - 24 hour (AID 1224875). Further: nearly all actives have a fitted effect of over 45% in size. Further: potency means the concentration at half of the fitted maximal effect. Summed up: (§3)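 Cytotoxicity was tracked continuously in HEK293 cells by a DNA-binding dye excluded from viable cells. Compounds were transferred in DMSO 5 h after seeding; fluorescence was recorded at intervals up to 40 h.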
Assay [5] can be described thus: A CellTox Green Cytotoxicity Assay to monitor cytotoxicity in HepG2 cells - 16 hour (AID 1224876). Further: nearly all actives have a fitted effect of over 45% in size. Further: potency means the concentration at half of the fitted maximal effect. Summed up: (§4)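 Real-time, homogeneous cytotoxicity readout: dead-cell DNA staining by CellTox Green in HepG2 monolayers, fluorescence measured at timed intervals up to 40 h of continuous compound exposure.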
The nature of assay [6]: qHTS RealTime-Glo MT Cell Viability Assay in HepG2 cells - 32 hour (AID 1224877). Further: nearly all actives have a fitted effect of over 55% in size. Further: potency means the concentration at half of the fitted maximal effect. An outline of the steps: (§5)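 Real-time, nonlytic viability: 600 HepG2 cells/well mixed with NanoLuc enzyme plus prosubstrate; 5 h settle, compound (DMSO) added by pintool; luminescence monitored over 40 h at 37 C.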
Assay [7] can be described thus: A CellTox Green Cytotoxicity Assay to monitor cytotoxicity in HepG2 cells - 24 hour (AID 1224878). Further: nearly all actives have a fitted effect of over 45% in size. Further: potency means the concentration at half of the fitted maximal effect. Summed up:
as §4

A short description of assay [8]: A CellTox Green Cytotoxicity Assay to monitor cytotoxicity in HepG2 cells - 40 hour (AID 1224879). Further: nearly all actives have a fitted effect of over 40% in size. Further: potency means the concentration at half of the fitted maximal effect. An outline of the steps: as §4
Assay [9] in a line: qHTS RealTime-Glo MT Cell Viability Assay in HEK293 cells - 0 hour (AID 1224880). Further: nearly all actives have a fitted effect of over 45% in size. Further: potency means the concentration at half of the fitted maximal effect. Summed up: as §2
A short description of assay [10]: A CellTox Green Cytotoxicity Assay to monitor cytotoxicity in HEK293 cells - 32 hour (AID 1224881). Further: nearly all actives have a fitted effect of over 40% in size. Further: potency means the concentration at half of the fitted maximal effect. An outline of the steps:
as §3

A short description of assay [11]: A CellTox Green Cytotoxicity Assay to monitor cytotoxicity in HepG2 cells - 0 hour (AID 1224882). Further: nearly all actives have a fitted effect of over 35% in size. An outline of the steps:
as §4

Assay [12] in a line: A CellTox Green Cytotoxicity Assay to monitor cytotoxicity in HepG2 cells - 32 hour (AID 1224883). Further: nearly all actives have a fitted effect of over 50% in size. Further: potency means the concentration at half of the fitted maximal effect. Summed up: as §4
The nature of assay [13]: qHTS RealTime-Glo MT Cell Viability Assay in HepG2 cells - 16 hour (AID 1224885). Further: nearly all actives have a fitted effect of over 50% in size. Further: potency means the concentration at half of the fitted maximal effect. An outline of the steps: as §5
Assay [14] can be described thus: qHTS RealTime-Glo MT Cell Viability Assay in HEK293 cells - 24 hour (AID 1224886). Further: nearly all actives have a fitted effect of over 50% in size. Further: potency means the concentration at half of the fitted maximal effect. An outline of the steps:
as §1

Assay [15] can be described thus: qHTS RealTime-Glo MT Cell Viability Assay in HEK293 cells - 8 hour (AID 1224887). Further: nearly all actives have a fitted effect of over 50% in size. Further: potency means the concentration at half of the fitted maximal effect. Summed up: as §2
Assay [16] in a line: A CellTox Green Cytotoxicity Assay to monitor cytotoxicity in HEK293 cells - 16 hour (AID 1224888). Further: nearly all actives have a fitted effect of over 35% in size. Further: potency means the concentration at half of the fitted maximal effect. Summed up: as §3
Assay [17] in a line: A CellTox Green Cytotoxicity Assay to monitor cytotoxicity in HEK293 cells - 8 hour (AID 1224884). Further: nearly all actives have a fitted effect of over 35% in size. Further: potency means the concentration at half of the fitted maximal effect. An outline of the steps: as §3
A short description of assay [18]: A CellTox Green Cytotoxicity Assay to monitor cytotoxicity in HepG2 cells - 8 hour (AID 1224890). Further: nearly all actives have a fitted effect of over 45% in size. Further: potency means the concentration at half of the fitted maximal effect. Summed up: as §4
A short description of assay [19]: qHTS assay to identify small molecule antagonists of the estrogen receptor alpha (ER-alpha) signaling pathway using the BG1 cell line in the presence of 0.1 nM 17-beta-estradiol - cell viability counter screen (AID 1259241). Further: nearly all actives have a fitted effect of over 40% in size. Further: potency means the concentration at half of the fitted maximal effect. Summed up: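 The cell line endogenously expresses full-length ER-alpha and carries four EREs driving luciferase. Cells are cultured 5 days hormone-free, treated 22 hr with compounds and 0.1 nM estradiol, then viability is read by fluorescence.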

Assay [20] in a line: qHTS RealTime-Glo MT Cell Viability Assay in HepG2 cells - 0 hour (AID 1224889). Further: nearly all actives have a fitted effect of over 50% in size. Summed up:
as §5
On the % scale 0 is the no-effect control and ±100 the full control effect.

As for `CCC(C)Nc1ccc(NC(C)CC)cc1` (configuration not stated), the Potency in assay [1] was 4.45 µM (active); in assay [2], 19.9 µM (active); in assay [3] it was 3.97 µM (active); in [4], 17.7 µM (active); in assay [5], 35.3 µM (active); in assay [6] it was 17.7 µM (active). In addition, the Potency in assay [7] was 22.3 µM (active); in [8], 17.7 µM (active); in assay [9] it was 19.9 µM (active); in assay [10], 12.5 µM (active); in assay [12], 19.9 µM (active); in assay [13] it was 17.7 µM (active). The figures for the Potency in [14], in assay [15] and in assay [16] were 4.45 µM (active), 4.99 µM (active) and 39.7 µM (active), respectively. Moreover, in [11], the Potency result is “inactive”.

Take `Cc1onc(-c2c(Cl)cccc2Cl)c1C(=O)N[C@@H]1C(=O)N2[C@@H]1SC(C)(C)[C@@H]2C(=O)O`: the Potency entry in assay [1], in [2], in assay [4], in [5], in assay [6] and in assay [7] was “inactive” in each case. Further, the Potency result in [8], in assay [9], in [10], in assay [11], in assay [12] and in assay [17] was “inactive” throughout. Besides, the Potency result in assay [13], in [14], in assay [15], in [16], in assay [18] and in assay [19] was “inactive” each time. Also, the max response in assay [3] was 9.42%.

`CCCCCCCCCCCCCC[P+](CCCC)(CCCC)CCCC` (tested in a mixture with another compound): the Potency in assay [1] was 8.76 µM (active); in assay [2] it was 19.6 µM (active); in assay [3] it was 0.349 µM (active); in assay [4], 17.5 µM (active); in assay [5], 19.6 µM (active); in assay [6], 19.6 µM (active). The Potency was 15.6 µM (active) in [7]; 13.9 µM (active) in assay [8]; 15.6 µM (active) in assay [10]; 15.6 µM (active) in assay [12]; 19.6 µM (active) in assay [17]; 19.6 µM (active) in assay [13]. Moreover, the Potency was 1.96 µM (active) in assay [14], 15.6 µM (active) in [15], 17.5 µM (active) in assay [16] and 22 µM (active) in assay [18]. For the same molecule, the Potency entry in assay [9], in assay [11], in [20] and in assay [19] was “inactive” in each case.

For `CCOC(=O)O[C@H](C)OC(=O)c1ccc2c(c1)cc(C(=O)NC1CCN(C(C)C)CC1)n2Cc1cc(-c2ccc(Cl)s2)on1`, the Potency is 10.2 µM (active) in assay [1]; 16.2 µM (active) in assay [2]; 11.5 µM (active) in [3]; 20.4 µM (active) in [4]; 11.5 µM (active) in assay [5]; 10.2 µM (active) in [6]. The Potency was 11.5 µM (active) in assay [7]; 10.2 µM (active) in assay [8]; 18.2 µM (active) in assay [10]; 11.5 µM (active) in [12]; 51.3 µM (active) in assay [17]; 12.9 µM (active) in assay [13]. For the same molecule, the Potency in assay [14] was 11.5 µM (active); in assay [15], 11.5 µM (active); in assay [16], 45.8 µM (active); in [18], 18.2 µM (active); in [19] it was 64.1 µM (active). Besides, the Potency entry in [9], in [11] and in assay [20] was “inactive” throughout.

`NNc1nc(-c2ccc(N)cc2)cs1`: the Potency entry in [1], in assay [2], in [4], in assay [5], in [6] and in [7] was “inactive” throughout. Besides, the Potency result in assay [8], in assay [9], in assay [10], in [11], in [12] and in assay [13] was “inactive” in each case. The Potency result in [15], in assay [16] and in [18] was “inactive” throughout. Also, in assay [3], the Potency is 21.9 µM (active).

On to `Cc1cccc(CN2CCN(C(c3ccccc3)c3ccc(Cl)cc3)CC2)c1` (configuration not stated), for which the Potency result in assay [1], in [2], in assay [4], in assay [5], in assay [6] and in [7] was “inactive” throughout. The Potency result in assay [8], in [9], in assay [10], in assay [11], in assay [12] and in assay [17] was “inactive” in each case. Moreover, the Potency result in [13], in assay [14], in assay [15], in assay [16], in assay [20] and in assay [18] was “inactive” each time. Further, the Potency result in assay [19] was “inactive”. In addition, in assay [3], the max response was -13.7%.

In the case of `O=C(O)c1ccc(Cl)c(Cl)c1`, the Potency result in assay [1], in assay [2], in [4], in assay [5], in [6] and in assay [7] was “inactive” in each case. Also, the Potency result in assay [8], in assay [9], in [10], in [11], in [12] and in assay [17] was “inactive” throughout. For the same molecule, the Potency result in assay [13], in [14], in [15], in assay [16], in assay [20] and in assay [18] was “inactive” each time. Besides, the Potency entry in assay [19] was “inactive”. Besides, the max response in assay [3] was 2.99%.

For the molecule `CNC(=O)c1ccccc1`, the Potency entry in assay [1], in assay [2], in [4], in assay [5], in assay [6] and in assay [7] was “inactive” each time. Moreover, the Potency result in assay [8], in [9], in [10], in assay [11], in [12] and in assay [17] was “inactive” each time. Further, the Potency entry in [13], in [14], in assay [15], in assay [16], in assay [20] and in [18] was “inactive” in each case. Further, the Potency entry in assay [19] was “inactive”. Besides, the max response in [3] is -8.54%.

Consider `CN(C)C(=O)C1(N2CCCCC2)CCN(CC[C@@]2(c3ccc(Cl)c(Cl)c3)CN(C(=O)c3ccccc3)CCO2)CC1`, for which the Potency was 12.9 µM (active) in [1]; 45.8 µM (active) in assay [2]; 11.5 µM (active) in assay [3]; 40.8 µM (active) in assay [4]; 40.8 µM (active) in [5]; 18.2 µM (active) in assay [6]. The Potency is 20.4 µM (active) in [7]; 20.4 µM (active) in assay [8]; 32.4 µM (active) in assay [10]; 18.2 µM (active) in [12]; 36.3 µM (active) in [13]; 11.5 µM (active) in assay [14]. Besides, the Potency in [15] is 16.2 µM (active); in [16], 45.8 µM (active); in assay [18], 45.8 µM (active); in [19], 64.1 µM (active). Also, the Potency entry in assay [9], in [11] and in [20] was “inactive” in each case.

For `CCCCCCCCn1sc(Cl)c(Cl)c1=O`, the Potency in [1] was 3.47 µM (active); in assay [2], 6.16 µM (active); in [3] it was 3.47 µM (active); in [4] it was 1.1 µM (active); in assay [5] it was 7.76 µM (active); in assay [6], 5.49 µM (active). The Potency in assay [7] was 11 µM (active); in assay [8] it was 9.77 µM (active); in assay [10], 1.23 µM (active); in [12], 12.3 µM (active); in assay [17], 2.45 µM (active); in assay [13], 4.9 µM (active). Further, the Potency in assay [14] was 3.89 µM (active); in assay [15], 3.47 µM (active); in assay [16], 1.95 µM (active); in [18] it was 17.4 µM (active). The Potency entry in assay [9], in [11] and in assay [19] was “inactive” in each case.

Consider `CC(=O)OCC(C)OC(C)=O` (configuration not stated), for which the Potency result in [1], in assay [2], in [4], in assay [5], in [6] and in assay [7] was “inactive” in each case. Further, the Potency entry in [8], in [9], in [10], in assay [11], in assay [17] and in [13] was “inactive” throughout. Further, the Potency result in assay [14], in assay [15], in assay [16], in assay [20] and in [18] was “inactive” each time. For the same molecule, the max response in assay [3] is -0.171%.
